Measured values: PubChem BioAssay (EPA / NIEHS)
Records with an inconclusive call do not appear. Active and inactive are the calls of the source. The calls were made as follows: active = hit-call score of the fitted dose curve at least 0.9, where 1 is the maximum; inconclusive = response in the unintended direction; inactive = score below 0.9.

What follows are compounds tested against human Neurokinin, NK2 Receptor, TACR2 (gene 6865) (UniProt P21452) (assay: NVS_GPCR_hNK2: NovaScreen (NVS) G Protein-Coupled Receptor Assay for human Neurokinin, NK2 Receptor (AID 2283278);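 also: actives reduce bound radioligand signal relative to DMSO baseline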).
Procedure: NVS_GPCR_hNK2 is a biochemical, single-readout assay that uses extracted gene-proteins from CHO in a cell-free assay. Measurements were taken 4 hours after chemical dosing in a 96-well plate.NVS_GPCR_hNK2 is one of one assay component(s) measured or calculated from the NVS_GPCR_hNK2 assay. It is designed to make measurements of radioligand binding, a form of binding reporter, as detected with scintillation counting signals by Filter-based radiodetection technology.Data from the assay component NVS_GPCR_hNK2 was analyzed into 1 assay endpoint. This assay endpoint, NVS_GPCR_hNK2, was analyzed in the positive analysis fitting direction relative to DMSO as the negative control and baseline of activity. Using a type of binding reporter, loss-of-signal activity can be used to understand changes in the binding as they relate to the gene TACR2. Furthermore, this assay endpoint can be referred to as a primary readout, because the performed assay has only produced 1 assay endpoint. To generalize the intended target to other relatable targets, this assay endpoint is annotated to the gpcr intended target family, where the subfamily is rhodopsin-like receptor.
Binding assays used specific radioligands (tritiated, iodinated) with non-radioactive competitive displacement ligands in agonist or antagonist protocols (as indicated) and various reference compounds and inhibitors to titrate specific binding to receptors and transporters. Most enzyme assays (CYPs, kinases, phosphatases, proteases, HDACs) used recombinant protein and specific substrates (fluorescence mostly, some colorimetric and radioactive) and inhibitors, followed by a biochemical separation of substrate and product. All assays for the biochemical HTS were initially run in duplicate at a single concentration (10 uM for CYP450 assays and 25 uM for all others). […] Each assay was run with positive and negative controls, and concurrent controls on every plate. The follow-up (secondary) screen tested active chemical-pairs in concentration series, as well as a few additional assays not tested in the primary screen, some selected negative inactives, and several cases re-run in the concentration series for confirmatory purposes.

human Neurokinin, NK2 Receptor, TACR2 (gene 6865), sequence (P21452 whole entry, looked up): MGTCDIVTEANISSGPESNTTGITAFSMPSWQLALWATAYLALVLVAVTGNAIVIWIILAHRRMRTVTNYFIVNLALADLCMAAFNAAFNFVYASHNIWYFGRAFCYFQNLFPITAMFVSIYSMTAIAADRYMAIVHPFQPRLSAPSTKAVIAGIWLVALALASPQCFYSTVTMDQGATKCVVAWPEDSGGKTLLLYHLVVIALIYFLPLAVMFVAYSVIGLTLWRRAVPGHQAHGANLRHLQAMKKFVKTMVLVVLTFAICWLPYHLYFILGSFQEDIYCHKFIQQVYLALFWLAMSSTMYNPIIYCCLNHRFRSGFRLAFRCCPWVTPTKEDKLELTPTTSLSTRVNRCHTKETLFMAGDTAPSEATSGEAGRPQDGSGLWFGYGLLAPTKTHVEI

Compound | AC50 | outcome
CCn1nc(Cc2ccccc2)cc1C1CCN(C[C@H]2C[C@H](N(C)[C@@H](C(=O)O)C(C)C)C[C@@H]2c2cccc(F)c2)CC1 | 20.8 µM (active) | 
COc1cccc(-c2ccc(/C=C\CN3CCCCCC3)cc2Cl)c1 |  | inactive
Cc1[nH]cnc1C[C@H]1CCc2c(C)c3ccccc3n2C1=O |  | inactive
Cn1c(=O)cc(Oc2ccc(F)cc2F)c2cnc(NCC(C)(C)O)nc21 |  | inactive
On1ccccc1=S | 8.14 µM (active) | 
CNS(=O)(=O)c1cc(C(=O)N2CCC(CCN3C4CCC3CC(n3c(C)nc5ccccc53)C4)(c3cccc(F)c3)CC2)c(Cl)cc1F (stereo not given) | 1.71 µM (active) | 
O=C(O)c1cccc(N(Cc2cccnc2)c2ccc(OC(F)F)c(OC(F)F)c2)c1 |  | inactive
O=P(OC(CCl)CCl)(OC(CCl)CCl)OC(CCl)CCl | 12.5 µM (active) | 
CCOc1cccc(-n2cc(C(=O)N3CCN(c4cc(C(=O)O)c5ccccc5c4)CC3)nc2-c2ccc(C)cc2)c1 | 7.6 µM (active) | 
CC/C(=C\C(=N/O)C(N)=O)C(C)[N+](=O)[O-] (stereo not given) |  | inactive
COCCOc1cc2cc(C(=O)NC3CCN(C(C)C)CC3)n(CC(=O)Nc3ccc(Cl)cn3)c2cn1 |  | inactive
CC(C)=CCCC(C)=CC=O |  | inactive
CCOC(=O)COc1ccc2c(c1)CC(NCC(O)c1cccc(Cl)c1)CC2 (stereo not given) | 21.7 µM (active) | 
CN(C)c1ccc(N=NS(=O)(=O)O)cc1 | 0.656 µM (active) | 
CCOC(=O)c1ccc(C2CCC(NC[C@H](O)COc3ccc(O)c(NS(C)(=O)=O)c3)CC2)cc1 (stereo not given in full) | 5.98 µM (active) | 
